Only some compounds are listed: those with a hit (about 3.6% of all), similar ones and a draw of the others.
BoNT-F LC inh: blocks Botulinum neurotoxin F light chain protease | Multiplex microsphere protease cleavage assay, flow cytometry | inhibition, % at 10 µM | 0.22% of 360,000 active; in the data active means inhibition above about 35%, passing the limit was not always enough; inconclusive means no clear call, values can overlap the other calls; further: plate controls were buffer without enzyme for full effect and enzyme alone for no effect
MazEF act: MazEF (E. coli) toxin RNase activation; FAM/BHQ RNA-DNA oligo cleavage fluorescence, 5 h; 0.32% of 350,000 active; activation, % at 20 µM; P0AE70; in the data active means activation above about 50%
Target sequence (P0AE70 whole entry, looked up): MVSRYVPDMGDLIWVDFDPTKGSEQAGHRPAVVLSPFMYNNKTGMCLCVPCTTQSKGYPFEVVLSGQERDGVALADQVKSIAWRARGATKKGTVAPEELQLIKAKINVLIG
Bead autofluor: flagged as autofluorescent in microsphere protease counterscreen; AID 624483; fluorescence intensity (test concentration not listed); 3.1% of 360,000 active; compound autofluorescence counterscreen, microsphere flow cytometry; active compounds read high; in the data active means fluorescence intensity above about 16000; inconclusive means no clear call, values can overlap the other calls
BoNT-A LC inh2: inhibitors of Botulinum neurotoxin A light chain protease. AID 588499. 0.17% of 360,000 active. inhibition, % at 10 µM. multiplex microsphere protease substrate cleavage, flow cytometry; further: plate controls were buffer without enzyme for full effect and enzyme alone for no effect
Anthrax LF inh2: inhibitors of Bacillus anthracis lethal factor protease | P15917 | multiplex microsphere protease cleavage assay, LF | AID 588501 | inhibition, % at 10 µM | 0.12% of 360,000 active; further: plate controls were buffer without enzyme for full effect and enzyme alone for no effect
The depositor's hits bear a star; ? = inconclusive; . = no result given; ! = not active in a repeat. Unless noted, no stated cut-off is given here; in the data, active means inhibition above about 30%; inconclusive means no clear call, values can overlap the other calls; inactive means below that.

SMILES	BoNT-F LC inh	MazEF act	Bead autofluor	BoNT-A LC inh2	Anthrax LF inh2
CCOc1c(C)cc(-c2ncccc2O)cc1C	-4	-3	22538*!	-1	-2
C=CCNC(=O)c1cccc(Br)c1	-4	-1	23849*	-3	-1
CCN1/C(=C/c2ccc3cc(C)ccc3[n+]2CC)Sc2cc(C)c(C)cc21	-93	71*	8339	49*	-62
CCn1ncc(C2=NOC(C(=O)Nc3cccnc3)C2)c1C (configuration not stated)	4	9	22133*	3	-8
Cc1cccc(NC(=O)[C@@H]2CCCN2C(=O)OC(C)(C)C)c1C	-5	-1	3362	-4	-16
C#CCn1c(S(=O)(=O)Cc2ccc(C)cc2)nc(-c2ccccc2)c1-c1ccccc1	14	3	17325*	11	-2
CCOC(=O)c1nnn(-c2ccccc2)c1C	-7	-1	24310*	?	-1
O=C(Nc1ccsc1C(=O)O)c1ccccc1	2	13	3038	0	4
O=C(NC(=S)Nc1ccc2c(c1)OCO2)c1ccc(Cl)cc1	-19	-12	2408	-2	0
COC(=O)c1cc(OC)c(OC)cc1NC(=S)N1CCCCC1	8	4	20422*	5	2
CCCN1CCN(C(=O)Nc2ccc(C(=O)OCC)cc2)CC1	-1	5	20252*	0	-2
COc1ccc(N(CC(=O)NC2CCCC2)C(=O)Cn2nnc(-c3ccc(C)cc3)n2)cc1OC	-2	-5	16197*	0	-4
CCC(C)c1c(O)nc(SCC(=O)N2CCOCC2)[nH]c1=O (configuration not stated)	-7	-7	17264*	-4	-6
CC(C)NC(=O)c1c(O)c2ccccc2[nH]c1=O	-12	-1	11106	0	-5
COc1ccc(NC(=O)COC(=O)CCc2cc(OC)c(OC)c(OC)c2)c([N+](=O)[O-])c1	-4	11	4112	-2	-5
COC(=O)/C(C#N)=C/c1c(-c2ccccc2)nc2n1CCS2	7	6	6301	-1	-15
CCOCC(O)CS(=O)(=O)c1ccccn1 (configuration not stated)	2	-2	23197*	?	0
O=C(COc1ccccc1F)c1ccc(O)cc1O	6	9	20781*	4	-5
COc1ccc(CCC(=O)N2CCN(S(=O)(=O)c3ccc(OC(F)(F)F)cc3)CC2)cc1	-6	0	3427	0	-8
CCCC(=O)Nc1cc(-c2nn(C)c(=O)c3ccccc23)ccc1N1CCCCC1	-1	7	16901*	-2	-3
COc1ccc([C@H]2CC(=O)C=C(/C=C/c3ccccc3)C2)cc1OC	-9	-9	3693	0	-2
COc1ccc(OC)c(/C=C/c2nc3ccccc3[nH]c2=O)c1	?	240*	5926	?	?
COc1cc2cc(C(c3nnnn3C3CCCC3)N3CCCCCC3)c(=O)[nH]c2cc1OC (configuration not stated)	-4	1	20987*	-1	0
CCC1=NN2C(=N)/C(=C\c3ccc(OCCOc4ccc(NC(C)=O)cc4)cc3)C(=O)N=C2S1	16	2	3515	3	51*
O=C(CSc1nnc(Cc2ccccc2)n1Cc1ccco1)NC12CC3CC(CC(C3)C1)C2	2	2	23614*	?	0
SMILES	BoNT-F LC inh	MazEF act	Bead autofluor	BoNT-A LC inh2	Anthrax LF inh2
Cc1ccc(C)c(NC(=O)c2nnn(Cc3ccccc3)c2N)c1	-8	-5	4939	0	-1
CNc1cc(C(F)(F)F)nc(-c2ccccn2)n1	3	7	19306*	?	0
COc1ccc(Cc2nnc(NC(=O)c3ccc(OC(C)=O)cc3)s2)cc1OC	35*	-15	3108	4	2
CC(=O)N1c2ccc(S(=O)(=O)NCCC(=O)Nc3ccc(F)cc3)cc2CC1C (configuration not stated)	4	-3	5321	0	0
CC1Oc2ccccc2N(Cc2ccccc2Cl)C1=O (configuration not stated)	-2	-2	23481*	-1	-2
O=C(NCC(=O)N1CCN(C(c2ccccc2)c2ccccc2)CC1)c1ccccc1Br	-1	-4	4243	-1	-7
CC12CCC(=O)N1C(C(=O)N1CCN(c3ccc([N+](=O)[O-])cc3)CC1)CS2 (configuration not stated)	-10	3	3741	-1	-11
NC(=O)COC(=O)c1cc(=O)[nH]c2ccccc12	-5	6	4721	-1	-5
CC1CCN(S(=O)(=O)c2ccc(-c3nnc(SCc4cccnc4)o3)cc2)CC1	-3	-50	23932*	-1	-2
COc1nc(NCc2cccnc2)nc(OC)n1	-5	5	16316*	?	1
O=C1CCC(C(=O)Nc2ccccc2)N1 (configuration not stated)	-2	8	2985	1	2
CCOc1ccc2nc(SCC(=O)N3c4ccccc4Sc4ccccc43)sc2c1	-5	4	3155	0	-1
CC1CN(C2CCN(S(=O)(=O)Cc3ccccc3)CC2)CC(C)O1 (configuration not stated)	2	1	22746*	0	-2

Screening data from PubChem BioAssay.
